The list shows a part of the results. Values without a mark were called inactive. Calls of active or inactive are those of the source. Rule as the data show it: active = inhibition above about 32%; inactive = the rest.
target: Mu-type opioid receptor (Homo sapiens) + Delta-type opioid receptor (Homo sapiens) (UniProt P35372+P41143); test: inverse agonists of MOR-DOR heterodimerization, confirmation, cell-based, luminescence (AID 504900); details: cells expressing OPRM1/OPRD1 heterodimer, at 9.3 µM, stronger effect = higher value;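 also: 0% = cells with DMSO and 100% = wells lacking cells with DMSO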
Sequence (P35372 whole entry, looked up): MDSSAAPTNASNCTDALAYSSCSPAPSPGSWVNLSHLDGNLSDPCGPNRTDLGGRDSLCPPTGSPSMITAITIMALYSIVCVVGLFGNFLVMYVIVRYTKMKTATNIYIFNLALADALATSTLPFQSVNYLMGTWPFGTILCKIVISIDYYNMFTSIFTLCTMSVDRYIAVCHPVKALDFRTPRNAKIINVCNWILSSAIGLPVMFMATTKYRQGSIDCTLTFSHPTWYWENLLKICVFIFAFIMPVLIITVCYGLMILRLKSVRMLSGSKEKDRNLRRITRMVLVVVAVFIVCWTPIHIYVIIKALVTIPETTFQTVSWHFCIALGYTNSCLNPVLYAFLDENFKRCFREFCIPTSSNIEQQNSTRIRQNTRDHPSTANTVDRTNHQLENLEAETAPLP
Sequence (P41143 whole entry, looked up): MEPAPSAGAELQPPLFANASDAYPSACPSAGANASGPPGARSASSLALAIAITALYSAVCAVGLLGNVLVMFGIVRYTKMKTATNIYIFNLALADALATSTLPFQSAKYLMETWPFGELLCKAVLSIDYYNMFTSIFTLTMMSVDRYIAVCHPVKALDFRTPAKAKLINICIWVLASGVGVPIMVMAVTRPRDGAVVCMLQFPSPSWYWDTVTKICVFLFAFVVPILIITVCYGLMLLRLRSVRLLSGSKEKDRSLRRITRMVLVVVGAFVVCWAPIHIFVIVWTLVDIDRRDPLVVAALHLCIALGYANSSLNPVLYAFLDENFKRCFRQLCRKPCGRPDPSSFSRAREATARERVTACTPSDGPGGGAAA

SMILES	inhibition
O=[N+]([O-])/C=C/c1ccc2c(ccn2Cc2ccccc2)c1	-234%
Cc1cccc2c1N(CC(=O)OC(C)C)C(=O)C2=O	-138%
Cc1ccc(NNC(=O)c2cccs2)cc1Cl	-17.7%
O=C1C(=O)N(CC2COc3ccccc3O2)c2ccccc21 (centres undefined)	15.2%
COC(=O)Cc1c(-c2[nH]c3ccccc3c2CC(=O)OC)[nH]c2ccccc12	-123%
Cc1ccc2c(c1)C(O)(CC(=O)c1cccnc1)C(=O)N2 (centres undefined)	22.7%
CC(C)OC(=O)CN1C(=O)C(=O)c2ccccc21	-355%
O=C(CCl)NNc1cccc(Cl)n1	69.8% (active)
CN(c1ccccc1)S(=O)(=O)c1ccc(NC(=O)COc2ccccc2)cc1	-21.8%
Cc1cccc(N=Nc2c(O)[nH]c3ccc(F)cc23)c1	20.6%
Cc1ccc(C(=O)CNc2ccc(F)cc2)cc1	-20%
CCOC(=O)CN1C(=O)C(=O)c2cc(C)ccc21	-25.7%
CCOC(=O)CN1C(=O)C(O)(CC(=O)c2ccccn2)c2ccccc21 (centres undefined)	24.7%
COc1cc(NS(=O)(=O)c2ccc3ccccc3c2)c2ncccc2c1	-82.7%
CN(O)C(=S)c1ccccc1	16.7%
C=CCn1c(N)c(C(=O)OCC(C)C)c2nc3ccccc3nc21	14.8%
CCCCC(=O)NNC(=S)NC(=O)C(c1ccccc1)c1ccccc1	-427%
CN(C)/C=C1/Nc2ccccc2C1=O	-27.4%
O=C1C(=O)N(c2ccccc2)c2ccccc21	-11.8%
CCOc1ccc(NC(=O)c2cccc3c2C(=O)N(CC2CCCO2)C3)cc1 (centres undefined)	-4.18%
N#CC1=C(N)C(C#N)(C#N)[C@H](c2ccsc2)[C@H]2COCC=C12	-0.3%
Cc1cccc(C)c1NC(=O)C(Cl)C(=O)c1ccccc1 (centres undefined)	-42.6%
CSCCC(NC(=O)COc1ccccc1)C(=O)OCC(=O)c1cc2ccccc2o1 (centres undefined)	37.5% (active)
Oc1ccc(N=Nc2nccs2)c(O)c1	12.6%

— PubChem BioAssay AID504900 (The Scripps Research Institute Molecular Screening Center, 2011)
